In ChEMBL document CHEMBL4808148, “HDAC6 screening dataset using tau-based substrate in an enzymatic assay yields selective inhibitors and activators” (2021) one finds inhibition data, which are given here for 55 compounds.

Structures are written as SMILES. Out of some 5,600 compounds screened, about 150 (2.7%) showed an effect of 50% or more. Many of the other results were omitted from the sample, so strong results are more common in it than they were.

In the test the target is T1, Protein deacetylase HDAC6 (Homo sapiens) (UniProt Q9UBN7).
T1 sequence (whole entry): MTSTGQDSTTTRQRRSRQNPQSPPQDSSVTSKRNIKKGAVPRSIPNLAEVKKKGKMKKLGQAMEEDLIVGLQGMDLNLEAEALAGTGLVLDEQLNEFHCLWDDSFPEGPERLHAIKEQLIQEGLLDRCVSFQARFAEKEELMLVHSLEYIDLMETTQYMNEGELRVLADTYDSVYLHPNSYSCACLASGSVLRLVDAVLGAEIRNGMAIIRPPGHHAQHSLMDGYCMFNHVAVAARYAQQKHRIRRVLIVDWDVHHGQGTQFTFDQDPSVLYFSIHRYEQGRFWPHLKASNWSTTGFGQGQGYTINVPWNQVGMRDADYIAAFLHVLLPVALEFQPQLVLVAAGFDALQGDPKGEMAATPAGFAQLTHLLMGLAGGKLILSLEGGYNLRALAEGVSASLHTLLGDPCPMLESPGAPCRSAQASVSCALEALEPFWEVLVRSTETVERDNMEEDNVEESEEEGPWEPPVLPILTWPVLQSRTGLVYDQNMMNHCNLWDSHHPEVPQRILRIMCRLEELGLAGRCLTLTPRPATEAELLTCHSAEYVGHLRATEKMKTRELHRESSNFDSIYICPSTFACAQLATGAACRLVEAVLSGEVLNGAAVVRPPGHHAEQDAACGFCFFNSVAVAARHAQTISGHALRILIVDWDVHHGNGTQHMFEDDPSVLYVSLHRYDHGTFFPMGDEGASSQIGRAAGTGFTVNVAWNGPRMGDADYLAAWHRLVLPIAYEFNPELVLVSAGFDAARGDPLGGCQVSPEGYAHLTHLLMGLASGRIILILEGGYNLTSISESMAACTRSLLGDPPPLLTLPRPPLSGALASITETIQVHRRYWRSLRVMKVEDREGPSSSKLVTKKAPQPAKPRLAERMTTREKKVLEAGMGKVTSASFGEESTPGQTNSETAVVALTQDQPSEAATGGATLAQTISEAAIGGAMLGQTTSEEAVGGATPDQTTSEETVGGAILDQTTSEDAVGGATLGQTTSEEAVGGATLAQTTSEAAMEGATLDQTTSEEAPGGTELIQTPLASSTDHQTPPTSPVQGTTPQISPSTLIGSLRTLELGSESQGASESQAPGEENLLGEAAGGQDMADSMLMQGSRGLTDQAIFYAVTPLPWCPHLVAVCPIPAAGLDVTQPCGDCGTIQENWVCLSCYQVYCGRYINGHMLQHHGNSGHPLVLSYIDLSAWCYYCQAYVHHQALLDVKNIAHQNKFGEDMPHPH
As to conditions: at 10 µM.
The inhibition is the change of the read-out against control, counted positive when it falls. With `N[C@H]1C[C@@H]1c1ccc(-c2cccc(O)c2)cc1`, the inhibition is 51.4%.
On to `COc1ccc(-c2cc(=O)c3c(OC)c(OC)c(OC)c(OC)c3o2)cc1OC`, for which the inhibition is -7.64%.
For the compound `Cc1ccc(-c2ccc(F)cc2COc2ccc(CCC(=O)O)cc2)cc1`, the inhibition came to 2.57%.
In the case of `Cn1ccc2cc(NC(=O)Nc3cccnc3)ccc21`, the inhibition was 39.6%.
For `Clc1cccc(Cl)c1CSc1nnc(-c2cnccn2)s1` the value was 5.02%.
Regarding `CCOC(=O)c1ccc(N2NC(=O)/C(=C/c3ccc([N+](=O)[O-])o3)C2=O)cc1`, the inhibition was 3.77%.
Take `O=c1c(-c2ccc(O)cc2)coc2cc(O)cc(O)c12`: the inhibition is 57.9%.
As to `O=C(O)c1cccc(-c2noc(-c3ccccc3F)n2)c1`, the inhibition is 99.8%.
The value for `NC(=O)CCCCn1ccc(/N=C(\N)NCC(F)(F)F)n1` was -7.78%.
Regarding `O=C(Nc1ccc(Cl)cc1)Nc1cccc(-c2cccc(N3CCCC3)n2)c1`, the inhibition is -4.23%.
`CCn1c(=O)c(-c2ccc(Cl)cc2Cl)cc2cnc(Nc3ccc(N4CCNCC4)c(F)c3)nc21`: the inhibition is -3.08%.
The value for `N[C@@H](CCC(=O)O)C(=O)O` was -3.62%.
As to `CCC[C@@]1(CCc2ccccc2)CC(O)=C([C@H](CC)c2cccc(NS(=O)(=O)c3ccc(C(F)(F)F)cn3)c2)C(=O)O1`, the inhibition came out at -1.6%.
The value for `O=C(NCc1ccc2c(c1)OCO2)c1c(Cl)cccc1Cl` was 3.64%; that for `C[C@]12CC[C@H](O)CC1=CCC1C2CC[C@]2(C)C(n3cnc4ccccc43)=CCC12` (stereo not given in full) was 10.9%.
For `O=C(O)CCCCN(CCc1ccccc1OCc1ccc(CCc2ccccc2)cc1)Cc1ccc(C(=O)O)cc1`, the inhibition is -4%.
Regarding `COc1cc(Br)c(S(=O)(=O)Nc2ccc(C(F)(F)F)c(O[C@@H]3CCN(C)C3)c2)cc1OC`, the inhibition was -1.99%.
As for `COc1ccc(-c2oc3c(CC=C(C)C)c(O)cc(O)c3c(=O)c2O)cc1`, the inhibition stood at 6.17%.
For `O=C(Nc1ccc(S(=O)(=O)Nc2nccs2)cc1)C(c1ccccc1)c1ccccc1`, the inhibition is -1.03%.
Take `CCN(CCNC(=O)Nc1ccccc1Br)c1cccc(C)c1`: the inhibition is -8.23%.
Turning to `OC[C@H]1NCC[C@@H](O)[C@@H]1O`, the inhibition was -1.49%.
As for `CCOC(=O)c1c(C)n(C)c2ccc(O)cc12`, the inhibition amounted to 0.03%.
Take `COCCOc1ccc(N2CCN(CCn3ncc4c3nc(N)n3nc(-c5ccco5)nc43)CC2)cc1`: the inhibition worked out at 4.38%.
Regarding `O=C(CCCCCCC(=O)NO)NO`, the inhibition is 96.5%.
`O=C(O)[C@H]1O[C@H](Oc2cc3oc(-c4ccccc4)cc(=O)c3c(O)c2O)[C@H](O)[C@@H](O)[C@@H]1O`: the inhibition is -2.69%.
Consider `O=c1c(-c2ccc(O)cc2)coc2c(C3OC(CO)C(O)C(O)C3O)c(O)ccc12` (stereo not given), for which the inhibition is -5.66%.
`O=C(O)CCCN1C(=O)c2cccc3cccc(c23)C1=O`: the inhibition came out at -1.41%.
`CNC(=O)c1cc2c(cn1)[nH]c1ccccc12`: the inhibition was 15.7%.
On to `O=C(/C=C/c1ccc(O)c2c1[C@@H](C(=O)O[C@H](Cc1ccc(O)c(O)c1)C(=O)O)[C@H](c1ccc(O)c(O)c1)O2)O[C@H](Cc1ccc(O)c(O)c1)C(=O)O`, for which the inhibition is 3.93%.
The value for `CC(C(=O)O)c1ccc2c(c1)CC(=O)c1ccccc1S2` (stereo not given) was -3.15%; that for `COc1ccc(-c2coc3cc(O)ccc3c2=O)cc1` was 62.6%; that for `Cc1c(CN2CCN(C(=O)[C@H](C)O)CC2)sc2c(N3CCOCC3)nc(-c3cnc(N)nc3)nc12` was -2.64%.
Turning to `Cc1ccc(C)c(OCCCC(C)(C)C(=O)O)c1`, the inhibition is 4.07%.
As to `Clc1cccc(/C=N/C=N/c2cccc(Cl)c2)c1`, the inhibition was determined as 1.42%.
Regarding `Cc1ccc(O)c(/N=N/c2ccccc2)n1`, the inhibition is 99.5%.
The value for `Cc1ccc(-c2[nH]nc3c2C(c2cccc(O)c2)N(c2ccc(C(=O)O)cc2)C3=O)cc1` (stereo not given) was -3.95%; that for `CS(=O)(=O)c1ccc(Oc2cc(F)cc(C#N)c2)c2c1[C@H](O)C(F)(F)C2` was -4.01%; that for `Cc1ccc(NC2=CC(=O)c3sc(C)nc3C2=O)cc1` was 58.6%.
As to `O=C(Nc1c(-c2cccs2)nc2ccccn12)c1ccc(Cl)cc1`, the inhibition is -6.19%.
For `Cn1cc(-c2ccc(S(=O)(=O)n3ccc(/C=C/C(=O)Nc4ccccc4N)c3)cc2)cn1` the value was 9.5%; for `Nc1ncc2c(n1)CC(c1ccco1)CC2=O` (stereo not given), 10.6%; for `O=c1cc(-c2ccccc2)oc2cc(O)cc(O)c12`, 72.7%.
For `CCN1C(C)(C)CC(Oc2ccc(C(=O)Nc3ccc(NC(=O)Nc4cc(C(C)(C)C)on4)cc3)nc2)CC1(C)C` the value was 8.01%.
Consider `O=C(NC1CC1)c1cc(-c2cccs2)on1`, for which the inhibition worked out at 60.8%.
Take `C#C[C@]1(OC(C)=O)CC[C@H]2[C@@H]3CCC4=C/C(=N/O)CC[C@@H]4[C@H]3CC[C@@]21CC`: the inhibition was 5.83%.
For `CN1CC(=O)N=C1NC(=O)Nc1cccc(Cl)c1` the value was 90.4%.
For the compound `C/C(O)=C(\C#N)C(=O)Nc1ccc(C(F)(F)F)cc1`, the inhibition stood at 98.6%.
With `CCOC(=O)c1cc2ccc(O)cc2oc1=O`, the inhibition was 86.3%.
Consider `COC(=O)[C@H](NC(=O)c1cc(-c2ccccc2)nc2ccccc12)c1ccccc1`, for which the inhibition was 0.79%.
For the compound `C[C@@H]1O[C@@]2(CS1)CN1CCC2CC1.C[C@H]1O[C@]2(CS1)CN1CCC2CC1`, the inhibition came to -5.94%.
For the compound `CSc1cc2c(cc1C(F)(F)F)N(C(=O)Nc1cccnc1)CC2`, the inhibition stood at 1.32%.
The value for `CC[C@H](CC[C@@H](C)[C@H]1CC[C@H]2[C@@H]3CC=C4C[C@@H](O[C@@H]5O[C@H](CO)[C@@H](O)[C@H](O)[C@H]5O)CC[C@]4(C)[C@H]3CC[C@]12C)C(C)C` was 2.47%.
Consider `COc1cc(C(=O)OCCCN2CCCN(CCCOC(=O)c3cc(OC)c(OC)c(OC)c3)CC2)cc(OC)c1OC`, for which the inhibition is -3.62%.
For `CC(=O)N[C@H](Cc1c[nH]c2ccccc12)C(=O)OCc1cc(C(F)(F)F)cc(C(F)(F)F)c1` the value was -8.38%.
`COc1cc(Cc2cnc(N)nc2N)cc(OC)c1OC`: the inhibition was -5.72%.
